Experimental data from ChEMBL document CHEMBL4513216, “Probing the Open Global Health Chemical Diversity Library for Multistage-Active Starting Points for Next-Generation Antimalarials” (ACS Infect Dis, 2020).
Screen size: about 69,000 compounds; about 8,600 (12%) showed an effect of 50% or more. The sample holds strong results, similar compounds and a random draw of the others, so the mix is not that of the screen.

tested on: Plasmodium berghei; assay: Screen against P. berghei liver stage (PbLuc), transformed with Luciferase, at 10uM; format: functional, HepG2; settings: tested at 10 uM

| Compound | INHIBITION [%] |
| --- | --- |
| CCC(CC)C(=O)N(C)CC(=O)Nc1ccc(Br)cn1 | 21.5 |
| CCN(Cc1ccncc1)c1nc(C)nc2oc(C)nc12 | 40.6 |
| O=C(NCc1ccccc1)N1CCc2ncnc(NC3CC3)c2CC1 | 40.3 |
| Cc1nc(C)n(CC2CCCN2Cc2nnc(-c3ccco3)o2)n1 (stereo not given) | 50 |
| CCCOCCCNc1nccc(-c2cn(C)nc2C)n1 | -49.8 |
| CC(C)N1C(=O)C[C@H]2[C@@H]1CCN2C(=O)c1ccco1 | 53.9 |
| CC1(c2ccc(Br)cc2)CC(=O)N(CC(N)=O)C1=O (stereo not given) | 51.8 |
| CCCc1nc(N(C)CCN2CCCCCC2)c2cnn(C)c2n1 | 53 |
| CCOc1ccc(-c2nc(C(=O)NCC3CCOC3)cs2)cc1 (stereo not given) | -16 |
| CCOCCOC(C)C(=O)NCc1cn2cc(Cl)ccc2n1 (stereo not given) | 53.4 |
| CCN(Cc1ccccc1C)S(C)(=O)=O | 5.15 |
| c1cnc(Nc2cc(CCC3CCCNC3)ccn2)cn1 (stereo not given) | -26.2 |
| COCC1CN(Cc2cnn(C)c2)Cc2nn(C)cc21 (stereo not given) | 25.2 |
| Cc1nc(C)n(CC2CCCN2Cc2cn3ccccc3n2)n1 (stereo not given) | -17.6 |
| CCOc1cccc(NC(=O)c2cc(C)on2)n1 | 44.1 |
| CC1CN(C(=O)c2cccc(OCc3cscn3)c2)CCO1 (stereo not given) | 39.75 |
| Cc1nccn1CCNC(=O)C1(C)CC(c2ccccc2)=NO1 (stereo not given) | -1.16 |
| Fc1ccc(CN2CCCCC2Cn2cncn2)c2ncccc12 (stereo not given) | 21.6 |
| COCC(=O)N1CCCC2(CCN(CCN3CCCC3)CC2)C1 | -12.1 |
| CN(C)c1ncccc1CNc1snc(Cl)c1C#N | 49.1 |
| O=C(CC1COCCN1)N1CCC2(CCc3ccccc32)CC1 (stereo not given) | -60.2 |
| O=C(NCC1CCCO1)c1nc2c(s1)CCCN2Cc1ccccc1 (stereo not given) | -57.7 |
| OC1(CNCCc2csc(-c3ccncc3)n2)CCCNC1 (stereo not given) | -15 |
| Cc1csc(C2(NCc3nnc(-c4ccco4)o3)CCCC2)n1 | 32.9 |
| CC(NCc1cccc(NC(=O)C2CCCCC2)c1)c1cnn(C)c1 (stereo not given) | 45.4 |
| Cc1ccc(CN2CCn3c(CNC(=O)c4cccn4C)cnc3C2)s1 | 54.7 |
| CC(C)Cn1nnnc1SC(C(=O)NCc1cccnc1)C(C)C (stereo not given) | 16.9 |
| NS(=O)(=O)N1CCc2ccc(NC(=O)Cc3ccccc3F)cc21 | 54.4 |

| Compound | INHIBITION [%] |
| --- | --- |
| CC(=O)N(Cc1ncc(C(C)C)o1)C1CCN(CCn2cncn2)C1 (stereo not given) | -13.2335 |
| O=C(NCCN1CCNC1=O)c1cnc(-c2cccnc2)nc1 | 15.64 |
| CC(C)(C)OC(=O)N1CCC[C@H](NCc2cc[nH]c2)C1 | 49.5 |
| Cc1ncc2c(n1)CN(CC(=O)Nc1nccs1)CC2 | 1.78 |
| O=C(c1ccccc1F)N1C[C@H]2CCC[C@@]2(COCc2ccncc2)C1 | 15.4 |
| O=S(=O)(c1cn[nH]c1)N1C[C@@H](O)[C@H](N2CCc3ccccc3C2)C1 | -51.3 |
| CC(=O)N1C[C@H]2CC[C@@H](C1)N(S(=O)(=O)c1ccc(F)cc1Cl)C2 | -10.2 |
| CN(C)CC(=O)N1CCc2ncnc(-c3cncnc3)c2CC1 | 6.83 |
| COc1cccc(CN(C)C(=O)c2ccc(NC(C)=O)s2)c1OC | 61.1 |
| Cc1ccoc1C(=O)N1CCO[C@H]2[C@H](OCCN(C)C)CC[C@@H]21 | 22.4 |
| CN1CCN(C=C2N=C(c3cc(-c4ccccc4F)n[nH]3)ON2)CC1 | 49.4 |
| Cc1nc(C)n(C2CCCN(C(=O)c3cccc4[nH]ncc34)C2)n1 (stereo not given) | -50.8 |
| O=C(N[C@H]1COC[C@@H]1N1CCCC1)c1csc(-c2cccs2)n1 | 34.2 |
| CCC(=O)NCCCn1c(-c2cccnc2C)cc2cccnc21 | 10.9 |
| COCCN1C(=O)CC(c2cccnc2)C12CCN(C)CC2 (stereo not given) | 27.6 |
| O=C(N1CCCC1)N1C[C@@H](OCc2cccnc2)[C@H]2OCCC[C@H]21 | -55.7 |
| CCCn1cc(Cl)c(C(=O)N2C[C@@H](O)[C@H](Oc3ccccc3)C2)n1 | -10.55 |
| CN(C)CC1CN(Cc2ccc(-n3cccn3)cc2)CCO1 (stereo not given) | 15.3 |
| CCCc1cc(=O)[nH]c(-c2cccc(CN3CCCCCC3)c2)n1 | 43.9 |
| CS(=O)(=O)N1CCC(Oc2ccc(C(=O)NC3CCCC3)cc2Cl)CC1 | -14.5 |
| Cc1nc(C2CCCN2CCCc2nc3ccccc3o2)no1 (stereo not given) | 21.6 |
| Cn1cc(CN2CCn3c(CNC(=O)c4cccn4C)cnc3C2)cn1 | 2.01 |
| Cc1nn(C)c(NC(=O)C2SCCc3ccccc32)c1C (stereo not given) | 74 |
| CC(C)n1cc(CN2CCCN(C(=O)c3cc(Cl)c[nH]3)CC2)cn1 | 54.9 |
| Cc1noc(C)c1CN(Cc1ccccc1)C(C)CN1CCOCC1 (stereo not given) | 37.4 |
| COc1ccc2cnn(CC(=O)NCC3CCCO3)c(=O)c2c1OC (stereo not given) | 34.5 |
| O=C([C@@H]1COC[C@H]2CN(CC3CC3)C[C@H]21)N1CCC(F)CC1 | 12.7 |
